A selection: hits, their analogues and other compounds. The true share with any hit is near 4.7%.
D1 antag – Antagonist of Human D 1 Dopamine Receptor: qHTS | D(1A) dopamine receptor (Homo sapiens), P21728 | HEK293 TREx D1 cells, calcium flux, dopamine EC80; stronger effect = lower value | activity change, negative = inhibition, % at 10 µM | AID 504652, 2011 | 360,000 compounds, 3.2% hits; in the data active = activity change below about -30%
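Antagonism measured as reduced calcium response to an EC80 dopamine addition following 180 s compound pre-read; cells were inducible HEK293 Trex D1 plated overnight at 30 C, read kinetically at 1 cycle/sec.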
D1 potentiator – Potentiators of Human D1 Dopamine Receptor: qHTS. AID 504651, 2011. 360,000 compounds, 0.036% hits. HEK293 TREx D1 cells, calcium flux, dopamine EC20 potentiation. D(1A) dopamine receptor (Homo sapiens), P21728. potentiation, % at 10 µM; in the data active = potentiation above about 30%
TRHR enhancer – qHTS for Small Molecule Agonists and Allosteric Enhancers of Human TRH Receptor: Primary Screen for Enhancers. Thyrotropin-releasing hormone receptor (Homo sapiens), P34981. TRHR cells, fluo-8 calcium fluorescence, EC20 TRH enhancement. enhancement, % at 2 µM. 360,000 compounds, 0.66% hits. AID 493056, 2011; in the data active = enhancement above about 30%
Target sequence (P34981 whole entry, looked up): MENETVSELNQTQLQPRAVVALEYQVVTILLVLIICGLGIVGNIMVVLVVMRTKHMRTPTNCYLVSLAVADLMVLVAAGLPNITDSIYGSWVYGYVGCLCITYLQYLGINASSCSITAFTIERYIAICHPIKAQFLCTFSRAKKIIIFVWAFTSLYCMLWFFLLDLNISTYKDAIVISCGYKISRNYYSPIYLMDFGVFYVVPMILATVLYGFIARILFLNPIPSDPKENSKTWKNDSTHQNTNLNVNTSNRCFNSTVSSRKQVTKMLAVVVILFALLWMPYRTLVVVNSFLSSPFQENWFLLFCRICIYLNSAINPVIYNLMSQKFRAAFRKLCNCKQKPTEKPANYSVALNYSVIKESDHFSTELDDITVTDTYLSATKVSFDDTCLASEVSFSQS
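TRHR-expressing cells loaded with fluo-8 calcium dye were read kinetically (ex 480/em 530) during compound addition, then stimulated with an EC20 of TRH (10 nM final). Enhancement of the Gq-mediated intracellular calcium response was scored.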
D1 ag – Allosteric Agonists of the Human D1 Dopamine Receptor: qHTS; HEK293 T-REx D1 cells, calcium flux, agonist mode; activation, % at 2 µM; 360,000 compounds, 1% hits; AID 504660, 2011
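Agonism was scored from calcium flux recorded over 180 s (1 read/s) after pintool compound addition, following a 10-cycle baseline. Cells were inducible force-coupled HEK293 TREx D1, plated overnight at 30 C and loaded with no-wash calcium dye.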
TRHR ag – qHTS for Small Molecule Agonists and Allosteric Enhancers of Human TRH Receptor: Primary Screen for Agonists; Thyrotropin-releasing hormone receptor (Homo sapiens), P34981; TRHR cells, calcium flux fluo-8, FDSS agonist mode; activation, % at 2 µM; 360,000 compounds, 0.18% hits; AID 493084, 2011
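TRHR-expressing cells, plated overnight in medium with 10% serum, were loaded with fluo-8 calcium dye at room temperature. After a 10 s baseline, library compound was pin-added and calcium release was recorded kinetically (ex 480/em 530) as agonist response.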
Each line names hits and unclear results; the compound was inactive in the other large screens. Cut-off read from the data, not from the text of the source, unless noted: active = activation above about 30%; inactive = the rest.

CCN(CC)c1ccc(NC(=O)c2cc(S(=O)(=O)N3CCc4ccccc43)cn2C)c(C)c1	D1 antag -34
CCOc1cc(C)c(S(=O)(=O)Nc2ccc3cn[nH]c3c2)cc1C	D1 ag 33
Cc1ccc(S(=O)(=O)NCCC(=O)OCC(=O)Nc2cccc(Cl)c2)cc1	D1 antag -42
CCN(CC)S(=O)(=O)c1ccc(C(=O)NCCSc2c(-c3ccc(F)cc3)[nH]c3ccccc23)cc1	none
CC1=C(C(=O)Nc2ccc(Cl)cc2)C(C(C)C)n2nc(SCc3cccc(C)c3)nc2N1 (stereo unspecified)	none
Cc1ccc(NC(=O)Nc2cccc([N+](=O)[O-])c2)cc1F	D1 antag -57.0, D1 ag 31.8
CCOc1ccc(CCNC(=O)c2ccc(C)c(-n3cnc4cccnc43)c2)cc1	D1 antag -31
O=C1CC(SC2=NCCS2)C(=O)N1c1ccc(Cl)cc1 (stereo unspecified)	none
CCSc1nc2n(n1)C(c1ccc(C(=O)O)cc1)C(C(=O)Nc1ccccc1C)=C(C)N2 (stereo unspecified)	none
CCc1cc2c(cc3c(=O)n(CC(=O)NC(C)c4ccccc4)ncn32)s1 (stereo unspecified)	none
O=C(Nc1ccc(S(=O)(=O)NCc2ccco2)cc1)c1ccc(F)cc1	D1 antag -35
CCOc1cc(C(=O)NCCc2sc(-c3ccc(F)cc3)nc2C)cc(OCC)c1OCC	none
Cc1cc(C(=O)N2CCN(c3ccc([N+](=O)[O-])cc3)CC2)no1	none
CCCNC(=O)C1CCC(Cn2c(=O)c3sccc3n(CC(=O)N3CCCC3)c2=O)CC1 (stereo unspecified)	none
CC(C)(C)c1cc(C(=O)NCc2ccccc2)ccn1	D1 antag -32
CCCC12CN3CC(C)(CN(C1)C3c1cn(C)c3ccccc13)C2=O (stereo unspecified)	none
CCCCNS(=O)(=O)c1ccc2nc(-c3cccnc3)cc(C(=O)NCCC)c2c1	none
C[N+](C)(C)CCOc1ccc([N+](=O)[O-])cc1	D1 antag -31
O=c1[nH][nH]c(-c2ccccc2)c1C=Nc1cccc(Cl)c1	D1 antag -33.8
COc1ccccc1CNCC(=O)Nc1cc(S(=O)(=O)N2CCOCC2)ccc1Cl	none
CCCN1CCc2c(sc(NC(=O)c3ccc(S(=O)(=O)N4CCN(C(=O)OCC)CC4)cc3)c2C(N)=O)C1	none
Cc1ccccc1-n1c(C)cc(/C=N/Nc2ccc([N+](=O)[O-])cn2)c1C	none
COC(=O)CNC(=O)CCc1nnc(C2(c3ccc(Cl)cc3)CCC2)o1	none
CCCNC(=O)N1CCN(S(=O)(=O)c2ccc3c(ccn3C)c2)CC1	none
COc1cc(OC)c(-c2c3cc(O)c(=O)cc-3oc3cc(O)c(O)cc23)cc1OC	D1 potentiator 32, TRHR enhancer 152, D1 ag 626, TRHR ag 266
O=C(c1ccc2c(c1)N(Cc1ccc(Cl)cc1)C(=O)c1ccccc1S2=O)N1CCOCC1 (stereo unspecified)	none
CC(=O)c1nc2ccccc2n1S(=O)(=O)c1ccc(Cl)cc1	D1 antag -36
O=[N+]([O-])c1ccc(NC(=S)N2CCN(c3ccccc3)CC2)cc1	D1 antag -40
CCc1ccc(CNC(=O)C2CCN(c3nc4ccccc4nc3C(F)(F)F)CC2)cc1	none
CC(C)(C)C(=O)NN=C1CCC(c2ccccc2)CC1 (stereo unspecified)	D1 antag -33
O=C(/C=C/Nc1ccc(F)cc1)c1ccc(Oc2ncccn2)cc1	D1 antag -41
COc1ccc(-c2csc(NC(=O)CS(=O)(=O)c3ccccc3)n2)cc1	none
O=C(Nc1cccc2ccccc12)/C(=C/c1cccc([N+](=O)[O-])c1)NC(=O)c1cccs1	TRHR enhancer 34
Cc1cc(C)c(C)c(S(=O)(=O)Nc2cccc(-n3cnnn3)c2)c1C	D1 antag -33
CCn1c(=O)cc(OCC(=O)NCc2ccc(F)cc2Cl)c2ccccc21	none
O=C(COC(=O)Cc1c(Cl)cccc1Cl)NCCC1=CCCCC1	D1 ag 35
CC(=O)Nc1ccc2nc(CN3CCN(CC(C)C)C(CCO)C3)ccc2c1 (stereo unspecified)	none
O=C(NCCOc1ccccc1)c1cc(C(=O)NCCOc2ccccc2)cc([N+](=O)[O-])c1	D1 antag -40
CC(=O)c1ccc(N2CCN(S(=O)(=O)c3ccc4c(c3)C(C)(C)C(=O)N4)CC2)cc1	none
